Several values for one entry are separate records, joined by “and”; a condition that tells them apart may be missing. Equal entries are not always repeated. Among all 5,500 compounds or so, about 2,000 (36%) were called active. Another 18% or so got no clear call; they are omitted. Rule as the data show it: active = normalized growth mostly below about 0.91 (no sharp cut-off); inconclusive = no clear call, values can overlap the other calls; inactive = mostly above about 0.92. The list shows a part of the results.
Assay: chemical genetic growth profiling, strain panel (AID 1159580);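 also: tested at 20 µM; growth read once vehicle control cultures reached saturation at 30 °C; 1 = growth at the plate median or of vehicle wells; lower values mean less growth of the strain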
Conditions: growth OD

Measured: normalized growth

NCCc1cnc[nH]1
inactive: S. cerevisiae deletion strains, locus YJR066W, strain TOR1, active compounds read low 0.985 | S. cerevisiae deletion strains, locus YJR075W, strain HOC1, active compounds read low 1.01 | S. cerevisiae deletion strains, locus YKL009W, strain mrt4, active compounds read low 1.01 | S. cerevisiae deletion strains, locus YKL068W, active compounds read low 1.01 | S. cerevisiae deletion strains, locus YKL085W, strain MDH1 (second series), active compounds read low 1.01 | S. cerevisiae deletion strains, locus YKL085W, strain MDH1, active compounds read low 1.01 | S. cerevisiae deletion strains, locus YKL160W, strain elf1, active compounds read low 1.02 | S. cerevisiae deletion strains, locus YKL190W, strain CNB1, active compounds read low 0.978 | S. cerevisiae deletion strains, locus YKR001C, strain vps1, active compounds read low 1.01 | S. cerevisiae deletion strains, locus YKR026C, strain gcn3, active compounds read low 1.02 | S. cerevisiae deletion strains, locus YKR091W, strain srl3, active compounds read low 1.02 | S. cerevisiae deletion strains, locus YLL001W, strain dnm1, active compounds read low 1.02 | S. cerevisiae deletion strains, locus YLL026W, active compounds read low 1.02 | S. cerevisiae deletion strains, locus YLL041C, strain sdh2, active compounds read low 1.02 | S. cerevisiae deletion strains, locus YLR027C, strain aat2, active compounds read low 1.01 | S. cerevisiae deletion strains, locus YLR039C, strain RIC1, active compounds read low 1.05 | S. cerevisiae deletion strains, locus YLR058C, strain SHM2, active compounds read low 1.01 | S. cerevisiae deletion strains, locus YLR102C, strain apc9, active compounds read low 1.02 | S. cerevisiae deletion strains, locus YLR113W, strain HOG1, active compounds read low 0.985 | S. cerevisiae deletion strains, locus YLR221C, strain rsa3, active compounds read low 1.05 | S. cerevisiae deletion strains, locus YLR258W, strain gsy2, active compounds read low 1.02 | S. cerevisiae deletion strains, locus YLR262C, strain YPT6 (second series), active compounds read low 1.06 | S. cerevisiae deletion strains, locus YLR262C, strain YPT6, active compounds read low 1 | S. cerevisiae deletion strains, locus YLR268W, strain sec22, active compounds read low 1.02 | S. cerevisiae deletion strains, locus YLR320W, strain mms22, active compounds read low 1.04 | S. cerevisiae deletion strains, locus YLR330W, strain CHS5, active compounds read low 1.01 | S. cerevisiae deletion strains, locus YLR342W, strain FKS1 (second series), active compounds read low 0.997 | S. cerevisiae deletion strains, locus YLR342W, strain FKS1, active compounds read low 1.02 | S. cerevisiae deletion strains, locus YLR357W, strain rsc2, active compounds read low 1 | S. cerevisiae deletion strains, locus YLR370C, strain arc18, active compounds read low 1.01 | S. cerevisiae deletion strains, locus YLR371W, strain rom2, active compounds read low 1 | S. cerevisiae deletion strains, locus YLR384C, strain iki3, active compounds read low 1.02 | S. cerevisiae deletion strains, locus YLR418C, strain cdc73, active compounds read low 1.04 | S. cerevisiae deletion strains, locus YML016C, strain PPZ1, active compounds read low 1.01 | S. cerevisiae deletion strains, locus YML032C, strain rad52, active compounds read low 1.01 | S. cerevisiae deletion strains, locus YML120C, strain ndi1, active compounds read low 1.02 | S. cerevisiae deletion strains, locus YML124C, strain tub3, active compounds read low 1.01 | S. cerevisiae deletion strains, locus YMR058W, strain fet3, active compounds read low 1.02 | S. cerevisiae deletion strains, locus YMR078C, strain ctf18, active compounds read low 1.02 | S. cerevisiae deletion strains, locus YMR125W, strain sto1, active compounds read low 1.02 | S. cerevisiae deletion strains, locus YMR129W, active compounds read low 1.02 | S. cerevisiae deletion strains, locus YMR205C, strain PFK2, active compounds read low 1.04 | S. cerevisiae deletion strains, locus YMR223W, strain ubp8, active compounds read low 1.03 | S. cerevisiae deletion strains, locus YMR231W, strain pep5, active compounds read low 1.01 | S. cerevisiae deletion strains, locus YMR307W, strain GAS1, active compounds read low 0.923 and 0.999 | S. cerevisiae deletion strains, locus YNL067W, strain RPL9B, active compounds read low 0.995 | S. cerevisiae deletion strains, locus YNL071W, strain lat1, active compounds read low 1.02 | S. cerevisiae deletion strains, locus YNL128W, strain TEP1, active compounds read low 1 | S. cerevisiae deletion strains, locus YNL183C, strain NPR1, active compounds read low 0.962 | S. cerevisiae deletion strains, locus YNL209W, strain ssb2, active compounds read low 1.02 | S. cerevisiae deletion strains, locus YNL233W, strain BNI4, active compounds read low 1.01 | S. cerevisiae deletion strains, locus YNL248C, strain rpa49, active compounds read low 1.02 | S. cerevisiae deletion strains, locus YNL250W, strain rad50, active compounds read low 1.05 | S. cerevisiae deletion strains, locus YNL271C, strain bni1, active compounds read low 1.03 | S. cerevisiae deletion strains, locus YNL298W, strain CLA4, active compounds read low 1.02 | S. cerevisiae deletion strains, locus YNL307C, strain MCK1, active compounds read low 1.02 | S. cerevisiae deletion strains, locus YNL322C, strain KRE1 (second series), active compounds read low 1.03 | S. cerevisiae deletion strains, locus YNR049C, strain mso1, active compounds read low 1.04 | S. cerevisiae deletion strains, locus YNR052C, strain pop2, active compounds read low 1.01 | S. cerevisiae deletion strains, locus YOL012C, strain htz1 1.37 | S. cerevisiae deletion strains, locus YOL147C, strain pex11, active compounds read low 1.02 | S. cerevisiae deletion strains, locus YOR001W, strain rrp6, active compounds read low 1.01 | S. cerevisiae deletion strains, locus YOR061W, strain CKA2, active compounds read low 1.01 | S. cerevisiae deletion strains, locus YOR069W, strain VPS5, active compounds read low 1 | S. cerevisiae deletion strains, locus YOR070C, strain gyp1, active compounds read low 1.02 | S. cerevisiae deletion strains, locus YOR080W, strain dia2, active compounds read low 1.01 | S. cerevisiae deletion strains, locus YOR083W, strain WHI5, active compounds read low 1.03 | S. cerevisiae deletion strains, locus YOR106W, strain vam3, active compounds read low 1 | S. cerevisiae deletion strains, locus YOR136W, strain idh2, active compounds read low 1.02 | S. cerevisiae deletion strains, locus YOR144C, strain elg1, active compounds read low 1.01 | S. cerevisiae deletion strains, locus YOR184W, strain ser1, active compounds read low 1.02 | S. cerevisiae deletion strains, locus YOR231W, strain MKK1, active compounds read low 1 | S. cerevisiae deletion strains, locus YOR265W, strain rbl2, active compounds read low 1.02 | S. cerevisiae deletion strains, locus YOR270C, strain vph1, active compounds read low 1.07 | S. cerevisiae deletion strains, locus YOR290C, strain snf2, active compounds read low 0.969 | S. cerevisiae deletion strains, locus YOR316C, strain cot1, active compounds read low 1.02 | S. cerevisiae deletion strains, locus YPL051W, strain arl3, active compounds read low 1 | S. cerevisiae deletion strains, locus YPL078C, strain atp4, active compounds read low 1.02 | S. cerevisiae deletion strains, locus YPL106C, strain sse1, active compounds read low 1.03 | S. cerevisiae deletion strains, locus YPL240C, strain hsp82, active compounds read low 1.01 | S. cerevisiae deletion strains, locus YPL241C, strain CIN2, active compounds read low 1 | S. cerevisiae deletion strains, locus YPR119W, strain clb2, active compounds read low 1.01 | S. cerevisiae deletion strains, locus YPR141C, strain kar3, active compounds read low 1.01 | S. cerevisiae deletion strains, locus YPR163C, strain tif3, active compounds read low 1.03 | S. cerevisiae deletion strains, locus YPR167C, strain met16, active compounds read low 1.02 | S. cerevisiae deletion strains, strain wtn01, active compounds read low 1.01 | S. cerevisiae strains, strain wild type, active compounds read low 0.988
active: S. cerevisiae deletion strains, locus YNL153C, strain GIM3, active compounds read low 0.778 | S. cerevisiae deletion strains, locus YNL175C, strain NOP13, active compounds read low 0.381 | S. cerevisiae deletion strains, locus YNL197C, strain WHI3, active compounds read low 0.662 | S. cerevisiae deletion strains, locus YOR083W, strain WHI5 (second series), active compounds read low 0.582
